From PubChem BioAssay (NCATS) come the findings set out here.

Structures are written as SMILES. Records with an inconclusive call do not appear. Active and inactive are the calls of the source. Unless noted, the call rests on the fitted dose curve; in most records, active means well fitted curve in the direction sought with a large enough effect; inconclusive means small, poorly fitted or top-dose-only effect, or another doubt; inactive means no such curve, though single readings can be large; an effect the other way counts as inactive or inconclusive.

The target of assay [1] is Transient receptor potential cation channel subfamily V member 1 (Homo sapiens) (UniProt Q8NER1). Nature of the assay: HTS Assay for Compounds that Act as Enhancers of the Vanilloid Receptor 1 (AID 488979). Further: 0% is about no effect. In outline: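 Calcium influx kinetics via Fluo-8 (480/520 nm) in TRPV1-expressing cells, 2000/well cultured overnight at 35.5C. Compound-alone read 3 min (agonist phase), followed by EC20 capsaicin challenge for 2 min (enhancer phase).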

Assay [2] concerns the target Thyrotropin receptor (Homo sapiens) (UniProt P16473). Kind of assay: qHTS Assay for Antagonists of the Thyroid Stimulating Hormone Receptor (AID 488980). Further: series mostly up to about 58 µM; 0% is about no effect. In outline: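 HEK293 cells transfected with human TSHR, suspended in HEPES-buffered HBSS with 70 uM RO 20-1724, were treated with compounds plus TSH at EC80 (4 nM final). cAMP was measured by competitive HTRF (cryptate anti-cAMP antibody, cAMP-d2 acceptor).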
(Quantitative high-throughput screening tests each substance at several concentrations.)

Assay [3] deals with D(1A) dopamine receptor (Homo sapiens) (UniProt P21728). Nature of the assay: HTS Assay for Allosteric Agonists of the Human D1 Dopamine Receptor: Primary Screen for Agonists (AID 488981). Further: 0% is about no effect. The method in brief:
(§1)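 Calcium flux in an inducible, force-coupled HEK293 Trex D1 line (overnight at 30 C): agonist mode is the 180 s kinetic read after compound; potentiator mode is the following 180 s read after dopamine at EC20.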

Assay [4] shares this target. Kind of assay: HTS Assay for Allosteric Agonists of the Human D1 Dopamine Receptor: Primary Screen for Potentiators (AID 488982). Further: potency means the concentration at half of the fitted maximal effect. In outline: as §1
For assay [5] the target is unchanged. Nature of the assay: HTS Assay for Allosteric Agonists of the Human D1 Dopamine Receptor: Primary Screen for Antagonists (AID 488983).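 Further: calcium flux response to an EC80 dopamine challenge measured with no-wash dye; nearly all actives have a fitted effect of over 65% in size.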 Further: potency means the concentration at half of the fitted maximal effect. The method in brief: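 Calcium flux readout, no-wash dye, inducible HEK293 T-REx D1 line (force-coupled). Compound added after 10 s baseline, 180 s kinetic read; then dopamine at EC80, further 180 s read.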
Assay [6] has as its target Thyrotropin-releasing hormone receptor (Homo sapiens) (UniProt P34981). Kind of assay: qHTS for Small Molecule Agonists and Allosteric Enhancers of Human TRH Receptor: Validation Screen for Agonists (AID 493127;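 active means calcium activation more than 3 SD above the typical response in the agonist read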;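 further: intracellular calcium rise by fluo-8 fluorescence before TRH EC20 addition; 0% is about no effect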). Conditions: TRH receptor agonist cell assay; at 2 µM; stronger effect = higher value. The method in brief:
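Read-out: intracellular calcium release measured kinetically by FDSS (fluo-8, ex 480/em 530 nm), 1 reading/s after a 10-cycle baseline. TRHR cells, 2000/well, cultured 18 h at 33.5C, dye-loaded at room temp. Compound-evoked positive calcium signal flags agonists.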

Assay [7] is described as follows: qHTS for Inhibitors of Cell Surface uPA Generation: Validation Assay (AID 493164).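 Further: RAW 264.7 macrophage cells exposed to compound for 18 h; 0% is about no effect.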 In outline:
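Compounds are titrated over seven points (2.45 nM–38.3 uM final) onto pre-plated RAW 264.7 cells and incubated for 18 h. Retained intracellular ATP, measured with ATP-Lite, indicates blocked lethal factor entry.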

The target of assay [8] is Galactokinase (Homo sapiens) (UniProt P51570). Kind of assay: qHTS Validation Assay for Inhibitors of Human Galactokinase (GALK) (AID 493189). Further: 0% is about no effect. The method in brief: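 GALK (5 nM) with 35 uM ATP and 100 uM galactose in HEPES pH8.0, MgCl2, NaCl, DTT, BSA; 1 h at room temperature. Residual ATP read by Kinase-Glo Plus luminescence after 10 min.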
Assay [9] is described as follows: Validation screen for small molecules that induce DNA re-replication in SW480 colon adenocarcinoma cells (AID 504364). Further: potency means the concentration at half of the fitted maximal effect. In outline:
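Read-out: total Hoechst intensity of nuclei by fluorescence scanning imager; hits raise the fraction of nuclei with elevated DNA content. Cells received compound for 48 hr at 37 C before a 40 min stain.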

Assay [10] deals with Peptidyl-prolyl cis-trans isomerase NIMA-interacting 1 (Homo sapiens) (UniProt Q13526). Kind of assay: qHTS Validation Assay to Find Inhibitors of Pin1 (AID 504536; active means well fitted inhibition curve with a large enough effect in the polarisation, with a control signal flat, not every such curve was filed as active; the % refers to the polarisation;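 further: 0% = full Pin1 enzyme wells and -100% = no-enzyme wells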). In outline:
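Fluorescence polarization competition: compounds (titration) displace HiFluor-488-labeled Pin1-1b peptide from Pin1 (0.3 uM final) in pH 7.5 HEPES buffer with DTT, 10 min at room temperature; %Activity normalized to no-enzyme wells, curves fitted.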

In assay [11] the target is Phosphoglycerate kinase, glycosomal (Trypanosoma brucei brucei) (UniProt P07378). Kind of assay: qHTS Validation Assay to Find Inhibitors of Phosphoglycerate Kinase (AID 504547).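 Further: control wells lack PGK and mark full inhibition.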 The method in brief: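 Luminescence end-point (Kinase-Glo Plus, 10 min) after a 60 min room-temperature coupled reaction. GAPDH at 100nM final supplies 1,3-BPG to PGK. Buffer: 100mM TEA pH 7.6, 5mM MgCl2, 0.01% Tween-20. Wells lacking PGK served as controls.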

Assay [12] has as its target phosphoglycerate mutase (Leishmania major) (UniProt Q4Q090). Kind of assay: qHTS Validation Assay to Find Inhibitors of Phosphoglycerate Mutase (AID 504548).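 Further: end-point luminescence from Kinase-GloPlus after the PGAM reaction; series mostly up to about 58 µM; on the % scale 0 is the no-effect control and ±100 the full control effect.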 Conditions: Potency: inhibition qHTS. The method in brief: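 Inhibition of L. major PGAM was assessed by Kinase-GloPlus luminescence following a 45-minute room-temperature reaction with enzyme at 1.25nM final.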

Assay [13] addresses Ubiquitin carboxyl-terminal hydrolase 1 (Homo sapiens) (UniProt O94782). Nature of the assay: Inhibitors of USP1/UAF1: Pilot qHTS (AID 504865).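 Further: rhodamine fluorescence freed from ubiquitin-rhodamine substrate followed over time; top concentration of the series differs between compounds; on the % scale 0 is the no-effect control and ±100 the full control effect; nearly all actives have a fitted effect of over 35% in size.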 In outline: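 USP1/UAF1 complex (1nM) preincubated with compound 15 min at room temperature, then Ub-Rho substrate (150nM final) added. Fluorescence read kinetically at 480/540 nm, 6 reads every 60 seconds. Buffer: 50mM HEPES pH 7.8, 0.5mM EDTA, 0.1 mg/ml BSA, 1mM TCEP, 0.01% Tween-20.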

Assay [14] is described as follows: Validation screen for small molecules that induce genotoxicity in human embryonic kidney (HEK293T) cells expressing luciferase-tagged ELG1 (AID 493106). Further: 0% is about no effect. The method in brief: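 qHTS format; 2,000 HEK293T ELG1-luc cells/well; 23 nL compound via pin tool; 16 hr, 37 °C/5% CO2; ONE-Glo, 30 min RT; luminescence read.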
The nature of assay [15]: qHTS for Inhibitors of ATXN expression: Validation of Cytotoxic Assay (AID 588349). Further: on the % scale 0 is the no-effect control and ±100 the full control effect. The method in brief:
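Cytotoxicity counter-screen: HEK293 cells exposed to compound titrations, 72 hr, 37 degrees C. Read-out is intracellular ATP (CellTiter Glo luminescence) as a viability measure.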

Assay [16] in a line: qHTS for Inhibitors of ATXN expression: Validation (AID 588378). Further: series mostly up to about 57 µM; on the % scale 0 is the no-effect control and ±100 the full control effect; nearly all actives have a fitted effect of over 75% in size. In outline:
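Luminescence from an ATXN2-FFLuc reporter in HEK293 cells served as read-out after 24 h compound treatment at 37 degrees C; CellTiter-Fluor fluorescence was recorded first to assess viability.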

For assay [17], the target named is ATPase family AAA domain-containing protein 5 (Homo sapiens) (UniProt Q96QE3). Nature of the assay: Validation screen for small molecules that inhibit ELG1-dependent DNA repair in human embryonic kidney (HEK293T) cells expressing luciferase-tagged ELG1 (AID 493107).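 Further: cells co-treated with the DNA-damaging agent 5-fluorouridine alongside compound; series mostly up to about 46 µM; on the % scale 0 is the no-effect control and ±100 the full control effect; inhibitors lower the ELG1-luciferase luminescence signal; nearly all actives have a fitted effect of over 70% in size.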 In outline: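 ELG1-luciferase HEK293T reporter; 5-fluorouridine + compound/DMSO, 16 hr, 37 °C, 5% CO2; ONE-Glo 30 min RT; luminescence read, qHTS format.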

A short description of assay [18]: Nrf2 qHTS screen for inhibitors: Validation (AID 493153; active means well fitted inhibition curve with a large enough effect in the main read-out, with a control signal flat, not every such curve was filed as active). Conditions: Potency: luciferase luminescence; viability change: measured here: cytotoxicity max response. The method in brief: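 Concentration-response test in A549 ARE_Fluc reporter cells (5% FBS OPTI-MEM), compound exposure 18-24 h at 37°C, 5% CO2. Cell viability measured first by CellTiter-Fluor fluorescence; ARE-driven luciferase luminescence then measured as Nrf2 activity.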

Sequence of Galactokinase (Homo sapiens) (P51570 whole entry, looked up): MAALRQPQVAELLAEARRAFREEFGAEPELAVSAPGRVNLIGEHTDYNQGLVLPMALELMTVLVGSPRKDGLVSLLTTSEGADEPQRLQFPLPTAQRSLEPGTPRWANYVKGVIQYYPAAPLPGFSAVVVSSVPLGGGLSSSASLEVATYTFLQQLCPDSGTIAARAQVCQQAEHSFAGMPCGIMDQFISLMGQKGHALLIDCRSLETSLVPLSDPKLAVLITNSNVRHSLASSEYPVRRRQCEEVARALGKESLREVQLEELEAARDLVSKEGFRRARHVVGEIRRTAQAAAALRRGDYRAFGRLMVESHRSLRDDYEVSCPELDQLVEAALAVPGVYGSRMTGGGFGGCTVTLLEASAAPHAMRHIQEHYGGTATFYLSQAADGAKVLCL
Sequence of Ubiquitin carboxyl-terminal hydrolase 1 (Homo sapiens) (O94782 whole entry, looked up): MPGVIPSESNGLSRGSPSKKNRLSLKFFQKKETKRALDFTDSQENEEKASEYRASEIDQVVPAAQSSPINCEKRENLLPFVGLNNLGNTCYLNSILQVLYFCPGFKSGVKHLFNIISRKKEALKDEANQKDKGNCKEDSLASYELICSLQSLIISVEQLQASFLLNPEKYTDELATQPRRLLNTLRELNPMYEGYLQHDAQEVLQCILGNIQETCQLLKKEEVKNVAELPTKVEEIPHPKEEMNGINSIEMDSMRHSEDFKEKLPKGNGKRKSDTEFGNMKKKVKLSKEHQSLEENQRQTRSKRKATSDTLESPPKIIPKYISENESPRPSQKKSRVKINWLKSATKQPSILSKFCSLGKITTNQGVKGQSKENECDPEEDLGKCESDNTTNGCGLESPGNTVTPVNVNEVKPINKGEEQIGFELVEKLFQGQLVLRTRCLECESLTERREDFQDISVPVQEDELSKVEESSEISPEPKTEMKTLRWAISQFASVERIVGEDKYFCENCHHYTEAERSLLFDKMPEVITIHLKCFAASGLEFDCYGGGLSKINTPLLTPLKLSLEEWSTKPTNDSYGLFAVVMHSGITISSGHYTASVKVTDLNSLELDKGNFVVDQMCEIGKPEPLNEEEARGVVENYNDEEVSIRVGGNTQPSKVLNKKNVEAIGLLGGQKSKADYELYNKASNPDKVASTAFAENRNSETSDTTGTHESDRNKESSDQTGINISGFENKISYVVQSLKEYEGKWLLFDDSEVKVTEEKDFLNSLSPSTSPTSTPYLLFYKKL
Sequence of Transient receptor potential cation channel subfamily V member 1 (Homo sapiens) (Q8NER1 whole entry, looked up): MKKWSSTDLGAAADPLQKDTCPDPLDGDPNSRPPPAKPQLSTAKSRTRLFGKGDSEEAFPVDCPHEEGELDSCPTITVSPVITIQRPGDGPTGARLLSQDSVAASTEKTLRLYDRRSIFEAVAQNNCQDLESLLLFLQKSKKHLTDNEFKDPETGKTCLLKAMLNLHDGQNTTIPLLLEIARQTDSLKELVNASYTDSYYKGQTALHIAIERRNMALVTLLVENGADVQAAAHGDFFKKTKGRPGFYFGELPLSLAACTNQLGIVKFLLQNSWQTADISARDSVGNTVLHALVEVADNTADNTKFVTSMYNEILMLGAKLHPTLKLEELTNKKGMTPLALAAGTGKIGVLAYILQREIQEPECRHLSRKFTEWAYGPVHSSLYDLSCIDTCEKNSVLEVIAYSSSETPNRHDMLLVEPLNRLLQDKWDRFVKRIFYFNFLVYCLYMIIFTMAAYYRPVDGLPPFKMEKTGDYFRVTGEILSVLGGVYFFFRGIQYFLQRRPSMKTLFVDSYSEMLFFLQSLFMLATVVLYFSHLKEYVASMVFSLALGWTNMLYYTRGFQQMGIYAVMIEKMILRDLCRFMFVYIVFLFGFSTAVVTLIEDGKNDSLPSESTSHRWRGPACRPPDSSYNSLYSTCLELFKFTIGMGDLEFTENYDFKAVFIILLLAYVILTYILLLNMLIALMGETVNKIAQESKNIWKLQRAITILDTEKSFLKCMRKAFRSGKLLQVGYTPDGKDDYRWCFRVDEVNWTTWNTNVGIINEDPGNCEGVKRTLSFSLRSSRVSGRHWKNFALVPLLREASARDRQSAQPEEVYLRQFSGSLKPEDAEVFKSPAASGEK
Sequence of phosphoglycerate mutase (Leishmania major) (Q4Q090 1-553): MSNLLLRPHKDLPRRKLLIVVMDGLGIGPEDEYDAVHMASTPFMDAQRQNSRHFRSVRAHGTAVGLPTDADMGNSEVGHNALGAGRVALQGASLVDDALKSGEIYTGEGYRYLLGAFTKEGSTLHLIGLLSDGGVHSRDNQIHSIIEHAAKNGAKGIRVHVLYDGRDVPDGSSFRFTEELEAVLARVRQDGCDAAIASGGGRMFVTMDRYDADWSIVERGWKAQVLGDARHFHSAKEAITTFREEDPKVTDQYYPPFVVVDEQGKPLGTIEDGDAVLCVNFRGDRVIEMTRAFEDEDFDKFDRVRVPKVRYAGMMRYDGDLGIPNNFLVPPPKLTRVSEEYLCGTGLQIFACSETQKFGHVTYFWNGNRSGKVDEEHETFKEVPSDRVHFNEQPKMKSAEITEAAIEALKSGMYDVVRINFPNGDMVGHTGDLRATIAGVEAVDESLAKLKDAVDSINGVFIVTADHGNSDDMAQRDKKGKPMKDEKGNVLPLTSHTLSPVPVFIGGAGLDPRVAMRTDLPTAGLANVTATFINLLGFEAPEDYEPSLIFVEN
Sequence of Phosphoglycerate kinase, glycosomal (Trypanosoma brucei brucei) (P07378 whole entry, looked up): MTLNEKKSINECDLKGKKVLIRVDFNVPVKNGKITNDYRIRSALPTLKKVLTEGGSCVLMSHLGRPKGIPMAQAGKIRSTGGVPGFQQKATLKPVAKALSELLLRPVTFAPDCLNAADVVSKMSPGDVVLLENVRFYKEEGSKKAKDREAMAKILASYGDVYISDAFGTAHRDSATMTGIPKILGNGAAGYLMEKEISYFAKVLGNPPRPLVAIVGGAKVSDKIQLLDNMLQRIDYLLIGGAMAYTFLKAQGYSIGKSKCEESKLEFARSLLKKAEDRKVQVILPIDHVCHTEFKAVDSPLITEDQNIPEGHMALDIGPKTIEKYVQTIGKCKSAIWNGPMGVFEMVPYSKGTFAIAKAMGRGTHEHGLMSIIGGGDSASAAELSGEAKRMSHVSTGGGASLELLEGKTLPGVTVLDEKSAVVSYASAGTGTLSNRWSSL
Sequence of Peptidyl-prolyl cis-trans isomerase NIMA-interacting 1 (Homo sapiens) (Q13526 whole entry, looked up): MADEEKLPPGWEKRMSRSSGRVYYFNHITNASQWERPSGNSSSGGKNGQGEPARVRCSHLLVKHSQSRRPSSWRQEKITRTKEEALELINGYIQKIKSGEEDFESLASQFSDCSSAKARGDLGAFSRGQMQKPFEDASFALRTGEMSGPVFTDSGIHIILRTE
Sequence of Thyrotropin-releasing hormone receptor (Homo sapiens) (P34981 whole entry, looked up): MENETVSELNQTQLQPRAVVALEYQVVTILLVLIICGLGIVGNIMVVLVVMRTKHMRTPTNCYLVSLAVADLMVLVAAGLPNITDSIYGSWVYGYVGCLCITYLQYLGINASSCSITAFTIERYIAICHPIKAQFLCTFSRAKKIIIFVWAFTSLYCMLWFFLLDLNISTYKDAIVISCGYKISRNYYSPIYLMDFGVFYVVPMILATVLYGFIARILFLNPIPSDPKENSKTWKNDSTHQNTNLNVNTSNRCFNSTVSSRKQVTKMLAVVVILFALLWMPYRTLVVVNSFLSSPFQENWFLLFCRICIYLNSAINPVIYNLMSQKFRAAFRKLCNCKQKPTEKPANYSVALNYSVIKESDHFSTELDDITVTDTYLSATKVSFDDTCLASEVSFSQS
Sequence of Thyrotropin receptor (Homo sapiens) (P16473 whole entry, looked up): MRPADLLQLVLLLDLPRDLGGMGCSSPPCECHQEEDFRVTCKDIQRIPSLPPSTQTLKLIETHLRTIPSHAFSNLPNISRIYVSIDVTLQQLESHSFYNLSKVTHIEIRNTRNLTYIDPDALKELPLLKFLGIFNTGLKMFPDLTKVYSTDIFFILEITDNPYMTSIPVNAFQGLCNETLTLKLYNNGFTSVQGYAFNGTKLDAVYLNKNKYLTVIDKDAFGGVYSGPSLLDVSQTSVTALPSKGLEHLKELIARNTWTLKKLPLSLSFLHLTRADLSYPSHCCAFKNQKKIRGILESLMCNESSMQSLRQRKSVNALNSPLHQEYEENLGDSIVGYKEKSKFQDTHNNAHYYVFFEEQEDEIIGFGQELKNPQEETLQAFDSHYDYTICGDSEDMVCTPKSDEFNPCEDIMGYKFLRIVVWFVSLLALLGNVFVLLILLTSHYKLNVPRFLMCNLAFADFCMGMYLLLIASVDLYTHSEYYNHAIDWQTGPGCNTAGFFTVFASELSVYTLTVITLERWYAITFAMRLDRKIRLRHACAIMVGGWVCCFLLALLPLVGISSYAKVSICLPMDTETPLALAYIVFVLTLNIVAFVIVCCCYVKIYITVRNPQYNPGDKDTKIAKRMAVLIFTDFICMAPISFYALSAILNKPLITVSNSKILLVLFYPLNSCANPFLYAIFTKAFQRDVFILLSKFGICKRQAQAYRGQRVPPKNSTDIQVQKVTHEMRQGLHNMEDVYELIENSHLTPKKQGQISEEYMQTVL
Sequence of D(1A) dopamine receptor (Homo sapiens) (P21728 whole entry, looked up): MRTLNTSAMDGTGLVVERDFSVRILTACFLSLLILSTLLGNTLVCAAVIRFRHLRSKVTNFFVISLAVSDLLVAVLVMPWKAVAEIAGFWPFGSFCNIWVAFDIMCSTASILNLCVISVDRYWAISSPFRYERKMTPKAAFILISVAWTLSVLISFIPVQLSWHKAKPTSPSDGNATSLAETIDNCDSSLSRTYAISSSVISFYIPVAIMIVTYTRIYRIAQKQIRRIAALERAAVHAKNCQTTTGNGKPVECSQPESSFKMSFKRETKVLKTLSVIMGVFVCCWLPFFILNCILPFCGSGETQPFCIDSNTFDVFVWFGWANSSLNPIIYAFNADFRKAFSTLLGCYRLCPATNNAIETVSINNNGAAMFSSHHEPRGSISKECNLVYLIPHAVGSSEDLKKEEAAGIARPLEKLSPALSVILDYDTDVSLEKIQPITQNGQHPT

On to `CCC1(O)CC2CN(CCc3c([nH]c4ccccc34)[C@@](C(=O)OC)(c3cc4c(cc3OC)N(C)C3[C@]45CCN4CC=C[C@@](CC)([C@@H](OC(C)=O)[C@]3(O)C(=O)OC)[C@H]45)C2)C1` (some centres undefined), for which the result in assay [1], in [2] and in [7] was inactive. The Potency result in assay [3], in assay [4], in [5], in assay [8], in assay [10] and in assay [11] was “inactive” throughout. For the same molecule, the Potency entry in assay [12] and in assay [13] was “inactive” throughout. The activation in [6] was -0.125% (inactive). Moreover, the Potency in [9] is 20.6 nM (active).

Consider `Cc1cccc(C(=O)NCN2CCN(c3ccccc3C#N)CC2)c1`, for which the outcome in assay [1], in [2] and in [7] was inactive. Besides, the Potency entry in assay [3], in [4], in [14], in assay [8], in [9] and in assay [10] was “inactive” throughout. For the same molecule, the Potency entry in [11], in assay [12], in [13], in assay [15] and in assay [16] was “inactive” each time. In assay [6], the activation is 0.562% (inactive).

As for `NC(=Nc1ccccc1)NC(=O)c1nc(Cl)c(N)nc1N`, the result in assay [1], in [2] and in assay [7] was inactive. Besides, the Potency result in assay [3], in assay [4], in assay [8], in [10], in assay [11] and in [12] was “inactive” each time. Moreover, the Potency result in assay [13] and in [16] was “inactive” throughout. Also, the Potency in [5] was 12600 nM (active).

Consider `O=C(O)c1ccccc1Nc1cccc(OCc2ccc3ccccc3n2)c1`, for which the result in [1], in assay [2] and in assay [7] was inactive. In addition, the Potency entry in [3], in assay [4], in [14], in assay [17], in assay [18] and in assay [8] was “inactive” in each case. Further, the Potency result in assay [9], in assay [10], in [11], in assay [12], in [15] and in [16] was “inactive” throughout. Moreover, the activation in [6] is -5.56% (inactive). The viability change in [18] is -13.9%.

In the case of `C[C@@H](NCCc1ccc(O)cc1)[C@@H](O)c1ccc(O)cc1`, the result in assay [1], in [2] and in assay [7] was inactive. The Potency entry in assay [3], in [4], in assay [14], in assay [8], in [9] and in assay [10] was “inactive” throughout. In addition, the Potency entry in assay [11], in assay [12], in [13] and in assay [16] was “inactive” throughout. Moreover, in [6], the activation was 1.12% (inactive).

For the molecule `CC(C)(C)NCC(O)COc1cccc2[nH]c(=O)[nH]c12` (centres undefined), the outcome in [1], in [2] and in assay [7] was inactive. The Potency result in [3], in [4], in assay [5], in assay [18], in assay [8] and in [9] was “inactive” in each case. The Potency result in [10], in assay [12], in assay [13], in [15] and in assay [16] was “inactive” throughout. For the same molecule, the activation in assay [6] was 1.12% (inactive). In addition, in assay [18], the viability change is -1.12%.

As to `CCCOC(=O)c1c(-c2ccccc2)nc(CC)c(C(=O)SCC)c1CCC`, the result in assay [1], in assay [2] and in assay [7] was inactive. In addition, the Potency result in assay [3], in [14], in assay [17], in assay [18], in assay [8] and in assay [9] was “inactive” throughout. Further, the Potency entry in [10], in assay [11], in assay [12], in assay [15] and in [16] was “inactive” in each case. Besides, the Potency in assay [4] is 2910 nM (active). Moreover, the viability change in assay [18] was -5.09%.

On to `COc1ccccc1N1CCN(CCN(C(=O)c2ccc(F)cc2)c2ccccn2)CC1`, for which the result in assay [1] and in assay [2] was inactive. For the same molecule, the Potency entry in [3], in assay [4], in assay [14], in assay [8], in [9] and in assay [10] was “inactive” throughout. In addition, the Potency entry in assay [12], in assay [13] and in assay [16] was “inactive” each time.
